# Screens (PubChem BioAssay)
# Sampled rows, rich in hits. Any-hit rate of the full collection: about 11%.
# ALDH1A1 inh: inhibitors of human aldehyde dehydrogenase 1A1; Potency, µM (highest dose often 75.3 µM), for inactives: top-dose activity, negative = inhibition, most hits filed as inhibitors; Purified ALDH1A1, NADH fluorescence, propionaldehyde substrate; hit rate 7.3% among 220,000; active = well fitted inhibition curve with a large enough effect, not every such curve was filed as active; inconclusive = small, poorly fitted or top-dose-only effect, or another doubt; inactive = no such curve, though single readings can be large or run the other way;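 also: potency is read from the fitted curve at half-maximal effect; plate controls were no enzyme wells and a reference inhibitor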
# ALOX12 inhib: blocks human 12-lipoxygenase activity | purified 12-hLO, xylenol orange hydroperoxide absorbance | Potency, µM (highest dose often 57.1 µM), for the others: top-dose activity change, negative = inhibition, hits mostly inhibitors | hit rate 0.12% among 150,000; also: potency is read from the fitted curve at half-maximal effect; nearly all actives have a fitted effect of over 55% in size
#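 Hydroperoxide output read as Fe(III)-xylenol orange absorbance, 573-to-405 nm ratio, after 30 min reaction with 40 uM arachidonic acid. Enzyme: 150 nM purified human 12hLO, 15 min compound preincubation; 25 mM Hepes pH 7.0, room temperature.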
# HPGD block: HPGD (human) dehydrogenase inhibition; hit rate 4.3% among 150,000; AID 894; P15428; purified HPGD, NADH fluorescence kinetic, PGE2 substrate; Potency, µM, inactives show at the highest dose activity change, negative = inhibition, usual class: inhibitors; active = well fitted inhibition curve with a large enough effect, not every such curve was filed as active; inconclusive = small, poorly fitted or top-dose-only effect, or another doubt; inactive = no such curve, though single readings can be large or run the other way; also: potency is read from the fitted curve at half-maximal effect
# Target sequence (P15428 whole entry, looked up): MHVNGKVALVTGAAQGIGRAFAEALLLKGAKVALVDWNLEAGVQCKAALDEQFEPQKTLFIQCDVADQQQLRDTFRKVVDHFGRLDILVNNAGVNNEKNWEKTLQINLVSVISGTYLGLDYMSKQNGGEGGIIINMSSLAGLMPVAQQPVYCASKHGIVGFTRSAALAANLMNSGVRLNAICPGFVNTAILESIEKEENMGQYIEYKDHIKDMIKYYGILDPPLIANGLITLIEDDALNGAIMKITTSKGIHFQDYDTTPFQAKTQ
#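 NADH formation kinetics: reaction with 30 uM PGE2 and 1 mM NAD+ (final), 20 nM enzyme, Tris-HCl pH 8 with Tween 20, after 15 min compound preincubation at room temperature. Fluorescence change, last versus first of five reads.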
# IMPase inh: membrane-permeable compound that blocks inositol monophosphatase; P97697; CHO-M1 cells, IP1 accumulation, HTRF TR-FRET ratio; inhibition (IP1 accumulation), % at 46.1 µM; 120,000 tested, under 10 active; AID 901; active = well fitted curve in the direction sought with a large enough effect in the signal ratio, not every such curve was filed as active; inconclusive = small, poorly fitted or top-dose-only effect, or a change in a side signal; inactive = no such curve, though single readings can be large or run the other way; the % refers to the signal ratio;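 also: cells stimulated with carbachol in lithium chloride buffer; plate controls were DMSO basal wells for no effect and reference inhibitor wells for full effect; higher means more IMPase inhibition seen as more IP1 and lower FRET ratio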
# Target sequence (P97697 whole entry, looked up): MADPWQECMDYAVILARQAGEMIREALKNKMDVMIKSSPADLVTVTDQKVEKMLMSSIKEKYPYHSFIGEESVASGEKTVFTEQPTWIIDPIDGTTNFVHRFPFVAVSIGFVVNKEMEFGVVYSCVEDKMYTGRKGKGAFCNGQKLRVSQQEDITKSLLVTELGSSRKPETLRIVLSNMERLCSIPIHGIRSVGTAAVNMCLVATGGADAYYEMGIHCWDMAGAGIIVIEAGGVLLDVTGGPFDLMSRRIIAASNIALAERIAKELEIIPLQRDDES
#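 Cellular IMPase inhibition is scored as a rise in cytosolic IP1, detected by competitive TR-FRET between d2-labelled IP1 and a europium anti-IP1 antibody. M1-expressing CHO cells were stimulated with carbachol for 30 min at 37C, with lithium (50 mM LiCl) present in the buffer.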
# PNC inhibitor: perinucleolar compartment assembly inhibition; hit rate 3.1% among 140,000; PC3M PTB-GFP, PNC prevalence imaging, 16 h; active compounds read low; AID 2417; activity change (PNC), negative = inhibition, % at 10 µM;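 active = readout at or below -70, meaning at least 70% loss of cells showing the perinucleolar compartment, a nuclear body marking cancer cells; inconclusive = readout between -30 and a set limit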;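 also: plate controls were DMSO wells for no effect and camptothecin positive control wells for full effect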
#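 Read-out is percentage of cells bearing a perinucleolar compartment, from automated 20x imaging of fixed, Hoechst-stained PC3M PTB-GFP cells. Cells were seeded 4 h, then exposed 16 h to compound (23 nl of library stock) in duplicate plates.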
# IMPase Li cell: membrane-permeable IMPase blocker, potentiated with lithium. CHO-M1 cells, IP1 TR-FRET (IP-One), carbachol + lithium. Potency, µM (titrated, usually from 59.4 µM), for the others: at the top dose activity, negative = IMPase inhibition, usual class: inhibitors. hit rate 0.35% among 210,000. AID 1457;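 also: IP1 builds up when IMPase is blocked and the TR-FRET signal falls; potency is read from the fitted curve at half-maximal effect; plate controls were basal vehicle for no effect and high inhibitor control for full effect; nearly all actives have a fitted effect of over 50% in size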
#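 CHO cells stably expressing M1 receptor (2000/well) were cultured 16–30 h, then exposed to compounds with a small lithium addition for 30 min at 37C. IP1 was measured by TR-FRET competition; AC50 from Hill fits.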
# An asterisk follows results filed as active; ? = inconclusive; . = no result given; [ ] = dose if it differs, or a comment. Unless noted, calls follow the shape of the dose curve; as a rule, active = well fitted curve in the direction sought with a large enough effect; inconclusive = small, poorly fitted or top-dose-only effect, or another doubt; inactive = no such curve, though single readings can be large; an effect the other way counts as inactive or inconclusive. Unless noted, % is scaled to controls: 0 for no effect and ±100 for the full control effect.
SMILES,ALDH1A1 inh,ALOX12 inhib,HPGD block,IMPase inh,PNC inhibitor,IMPase Li cell
Cc1[nH]n(-c2ccccc2)c(=O)c1C(c1ccc(C(=O)O)cc1)c1c(C)[nH]n(-c2ccccc2)c1=O,?,1%,?,.,-9,-1%
Cc1ccc(/C=c2\sc3n(c2=O)CN(c2ccc(Br)cc2)CN=3)o1,14µM*,-23%,-17%,4,16,7%[38.3 µM]
COc1ccccc1NC(=O)c1sc2cccc(Cl)c2c1Cl,.,.,.,9,.,.
COc1ccc(NC(=O)N2CC[C@@]3(CCCN(C(=O)c4ccco4)C3)C2)cc1,-7%,-3%,0%,.,.,9%
COc1cccc(NC(=O)Cn2c(=O)n(CCc3cccc(C)c3)c(=O)c3ccccc32)c1,.,.,.,-7,.,.
Cn1c(SCc2nnc(-c3ccccc3)o2)nc2ccccc21,13µM*,.,.,.,.,-6%
C=CC(=O)OCCOCCOC(=O)C=C,25µM*,-1%,-4%,.,.,-6%
COc1ccc(CNC(=O)CN(c2ccccc2)S(=O)(=O)N(C)C)cc1,1%,.,.,-8,.,-6%
Cc1ccc(NC(=O)C(NC2CCCc3ccccc32)c2ccccc2)c([N+](=O)[O-])c1 (stereo not given),?,-5%,-3%,.,10,4%
CCCNC(=O)OC[C@@H]1O[C@H](CCON=C(C)C)C=C[C@@H]1Oc1ccc(OC)cc1,16%[13.5 µM],.,.,.,.,.
COc1ccc(Sc2ccccc2CN(C)C)cc1OC,-7%,-1%,-4%,2,15,8%[38.3 µM]
C[N+](C)([O-])CCC=C1c2ccccc2CCc2ccccc21,7%[13.5 µM],2%[11.4 µM],-1%,.,.,11%
Cc1ccc[n+](CC(=O)Nc2ccc([N+](=O)[O-])cc2Cl)c1,16µM*,-2%,-17%,6,?,17%
CCN(CC)S(=O)(=O)c1ccc(/C=C/C(=O)Nc2ccc(F)cc2F)cc1,20µM*,-2%,.,8,-19,.
CCN(CC(=O)Nc1ccc(C)c(F)c1)CC(=O)NC(C)C,3.2µM*,.,.,.,.,6%
COc1cccc(NC(=O)N2CCCC2)c1,2%,.,.,.,.,-9%
Cc1ccc(C(=O)O/N=C\c2ccc(N3CCOCC3)c([N+](=O)[O-])c2)cc1,2.2µM*,4%,-23%,0,-24,16%[38.3 µM]
CC(=O)Nc1ccc(N(C(=O)CNC(=O)c2ccco2)C(C(=O)NCC2CCCO2)c2ccccc2)cc1 (stereo not given),-1%,.,.,.,.,-1%
COc1cc(NC(=S)N2CCCC(CO)C2)c(OC)cc1Cl (stereo not given),5%,1%,?,.,21,0%
COc1ccc(-c2onc3ccc(Cl)cc23)cc1,20µM*,-15%,?,0,-14,31%[38.3 µM]
O=C(C(Cc1ccccc1)n1cccc1)N1CCN(c2ccccc2)CC1 (stereo not given),-8%,-16%,-11%,10,-4,22%[38.3 µM]
O=C(NC1CCCCC1)c1cc([N+](=O)[O-])ccc1N1CCCCC1,13µM*,-3%,-7%,12,12,7%
CC1(C)Cn2c(nnc2-c2ccccc2)S1,3%,3%,16µM*,-4,2,12%[38.3 µM]
O=C(NC1CCCCC1)Sc1ccc(Cl)cc1,?,-9%,8.9µM*,3,24,33%[38.3 µM]
CC1CN(C2CCN(S(=O)(=O)c3ccccc3)CC2)CC(C)O1 (stereo not given),?,-6%,-11%,3,14,13%
SMILES,ALDH1A1 inh,ALOX12 inhib,HPGD block,IMPase inh,PNC inhibitor,IMPase Li cell
COc1ccc(S(=O)(=O)NCCSCc2ccco2)cc1Cl,20µM*,-8%,0%,1,?,8%[38.3 µM]
Cc1ccc(O)c(Nc2nc3ccccc3c3nncn23)c1,.,.,.,2,.,.
CC1CCCC(NC(=O)C2CCN(S(=O)(=O)N3CCCCC3)CC2)C1C (stereo not given),-17%,.,.,.,.,0%
Cc1nn(C)cc1CN(C)Cc1c(C(=O)N(C)Cc2ccccc2)nc2ccccn12,13%,.,.,.,.,15%
CCCCCCCC#Cc1ccccc1C(NC(=O)OC)C(C(=O)OC)C(=O)OC (stereo not given),12%[13.5 µM],.,.,.,.,.
Cc1ccc(S(=O)(=O)N(C)Cc2ccc(-c3nnc4n3CCC4)cc2)cc1,-9%,-7%,4.5µM*,9,3,-9%[38.3 µM]
CCOC(=O)N1CCN(CC(O)c2ccc3c(c2)CCN3)CC1 (stereo not given),18µM*,-11%,.,9,-11,.
O=C(Cc1cccs1)N1CCC(c2nc3c(nnn3Cc3ccccc3Cl)c(=O)[nH]2)CC1,?,-1%,16µM*,-2,46,11%[38.3 µM]
COc1ccc(NCc2ccccc2-c2nnc(-c3ccccc3)o2)cc1Cl,.,.,.,7,.,.
CSCCC1C(=O)OC2(C)CC(C)(C)NC(=S)N12 (stereo not given),3%,3%,-10%,1,-100*,3%
COC(=O)C/C=C/C(C)C(OCc1cccc(Br)c1)C(C)C(OC)C1CCCCC1 (stereo not given),7%[13.5 µM],.,.,.,.,.
C/C=C(\CS(=O)(=O)c1ccccc1)S(=O)(=O)c1ccccc1,8.9µM*,-3%,-12%,12,-4,12%[38.3 µM]
CCCN1Cc2cccc(C(=O)NC(C)c3cccs3)c2C1=O (stereo not given),4µM*,-4%,-8%,-2,-13,27%[38.3 µM]
CCc1oc2ccccc2c1C(=O)CCN1CCCCC1,0.11µM*,-14%,28µM*,14,7,-1%[38.3 µM]
COc1ccc(/C=N/NC(=O)c2nn(-c3ccc(Cl)cc3)c(=O)c3c(N)scc23)cc1,6.3µM*,?,11µM*,-3,56,27%[38.3 µM]
O=C(C1CCCN(S(=O)(=O)c2ccccc2[N+](=O)[O-])C1)N1CCN(c2ccccc2)CC1 (stereo not given),?,-4%,-10%,-4,?,13%
COC(=O)C(O)C1C(C)(C)C(OC(C)=O)C2CC3=C4CC(=O)OC(c5ccoc5)[C@]4(C)CCC3[C@@]1(C)C2=O (stereo not given in full),0%,3%,-6%,.,.,9%
CCC(Oc1ccccc1)C(=O)Nc1ccsc1C(=O)OC (stereo not given),14µM*,-7%,?,.,14,11%
COc1ccc2c(c1)O[C@H](c1ccc3c(c1)OCO3)[C@@H](OC(=O)NCCc1ccc(OC)c(OC)c1)C2=O,4%,.,-11%,.,.,2%
COC(=O)C1=C(C)N(Cc2ccccc2)[C@]23O[C@](C(=O)OC)(C(=O)N2C1c1ccccc1)C1C(=O)N(C)C(=O)C13 (stereo not given in full),0%[13.5 µM],.,.,.,.,.
Cc1cc2ccc(OC(=O)c3ccc(N=C(N)N)cc3)cc2oc1=O,?,11%[11.4 µM],?,.,.,8%
COc1ccc(NC(=O)CN2CCN(CC(=O)Nc3ccccc3Cl)CC2)cc1,8.9µM*,-7%,-1%,-8,51,2%[38.3 µM]
ClC(Cl)(c1nnnn1-c1ccccc1)c1nnnn1-c1ccccc1,1.1µM*,-17%,3.2µM*,.,?,13%
O=C(CN1C(=O)C2CCCCC2C1=O)Nc1nc(-c2ccccn2)cs1 (stereo not given),22µM*,1%,28µM*,7,-16,46%[38.3 µM]
Cc1cn([C@H]2C[C@H](O)[C@@H](CO)O2)c(=O)[nH]c1=O,3%,-2%[0.00818 µM],-11%,0,.,6%
CC(C)=CCC1(CC=C(C)C)C(=O)C(C(=O)c2ccccc2)=C2OC(C)(C)CCC2(CC=C(C)C)C1=O (stereo not given),10%[13.5 µM],.,.,.,.,.
